Compound activity: PubChem BioAssay, National Center for Advancing Translational Sciences (NCATS)
Only some compounds are listed: those with a hit (about 19% of all), similar ones and a draw of the others.
IL1B secr inh – inflammasome signaling inhibition, IL-1 beta readout; THP-1 LPS/ATP IL-1B secretion, AlphaLISA, 16 h; active compounds read low; activity change, % at 57.5 µM; actives 4.7% (n = 360,000); in the data active = activity change below about -50%; inconclusive = mostly about -30% to -49%
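THP-1 cells pretreated 1 hr with compounds (up to 57.5 uM final), then stimulated with LPS (250 ng/mL final) plus ATP (1.25 mM final); secreted IL-1B measured by AlphaLISA after 16 hr, decreased signal indicating inhibition.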
HT1080 IDH1KD tx – HT-1080 IDH1 knockdown cell toxicity (counter line) | HT-1080 IDH1 knockdown viability, ATP luminescence, 48 h | Potency, µM (doses to about 46.1 µM), for the others: at the top dose activity, negative = toxicity, hits mostly cytotoxic | actives 2% (n = 360,000);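 also: potency is read from the fitted curve at half-maximal effect; 0% = DMSO wells and -100% = cell-free medium wells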
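IDH1KD HT-1080 cells, 750/well, RPMI + 5% FBS; compound pinned after 2 h settling; 48 h, 37 °C; CellTiter-Glo luminescence; % activity normalised to DMSO and no-cell wells; curves fitted, classed by r2 and efficacy.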
uPA surface inh – blocks generation of uPA at the cell surface. cell surface uPA generation assay, qHTS. Potency, µM (highest dose often 38.3 µM), without a hit: at the top dose activity change, negative = inhibition, most hits filed as inhibitors. actives 0.31% (n = 330,000). AID 540303; active = well fitted inhibition curve with a large enough effect; inconclusive = small, poorly fitted or top-dose-only effect; inactive = no such curve, though single readings can be large or run the other way; tested in mouse RAW 264.7 cells; also: potency is read from the fitted curve at half-maximal effect; nearly all actives have a fitted effect of over 55% in size
HT1080NT lethal – kills 2HG-producing HT-1080-NT fibrosarcoma cells. HT-1080-NT fibrosarcoma viability, CellTiter-Glo ATP luminescence, 48 h. Potency, µM (titrated, usually from 46.1 µM), without a hit: top-dose activity, negative = less viability, most hits filed as cytotoxic. actives 1.6% (n = 360,000). AID 686970;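 also: NT is the 2HG producing partner of a matched IDH1 knockdown line; potency is read from the fitted curve at half-maximal effect; 0% = DMSO-treated cells and -100% = media-only wells without cells; nearly all actives have a fitted effect of over 55% in size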
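A 48-hour cytotoxicity screen used HT-1080-NT cells plated 2 hours before compound delivery. ATP-based CellTiter-Glo luminescence measured viability, normalized to DMSO and no-cell controls.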
TDP1 cell CPT – DT40-hTDP1 cell growth loss with CPT | chicken DT40 Tdp1-/-;hTDP1 cells + 20 nM CPT, ATP luminescence, 48 h | Potency, µM (titrated, usually from 46.2 µM), without a hit: at the highest dose activity change, negative = growth inhibition, actives largely listed as inhibitors | actives 12% (n = 420,000); also: potency is read from the fitted curve at half-maximal effect; nearly all actives have a fitted effect of over 55% in size
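Chicken DT40 Tdp1-/- cells complemented with human TDP1, 400 cells/well, exposed to compounds plus 20 nM camptothecin for at least 48 h at 37 C; viability read as ATP content by CellTiter-Glo luminescence.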
DT40 TDP1 no CPT – qHTS for Inhibitors of human tyrosyl-DNA phosphodiesterase 1 (TDP1): qHTS in cells in absence of CPT; DT40 Tdp1-/- hTDP1 cells, no CPT, ATP luminescence, 48 h; Potency, µM (highest dose often 46.2 µM), without a hit: at the highest dose activity change, negative = growth inhibition, actives largely listed as inhibitors; actives 15% (n = 420,000); AID 686978, 2013; also: potency is read from the fitted curve at half-maximal effect; nearly all actives have a fitted effect of over 55% in size
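Readout: luminescence from CellTiter-Glo after 30 min in the dark at RT. Cells: DT40 Tdp1-/- with stable hTDP1, 400/well. Exposure: compounds alone, ≥48 hr, 37 °C.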
The depositor's hits bear a star; u = inconclusive; x = not tested or not shown; [ ] = dose if it differs, or a comment. Unless noted, calls follow the shape of the dose curve; as a rule, active = well fitted curve in the direction sought with a large enough effect; inconclusive = small, poorly fitted or top-dose-only effect, or another doubt; inactive = no such curve, though single readings can be large; an effect the other way counts as inactive or inconclusive. Unless noted, % is scaled to controls: 0 for no effect and ±100 for the full control effect.

SMILES	IL1B secr inh	HT1080 IDH1KD tx	uPA surface inh	HT1080NT lethal	TDP1 cell CPT	DT40 TDP1 no CPT
CSc1ccc(/C=C/C(=O)Nc2ccccc2)cc1	-20	u	-4%	u	u	-24%
CC(C)c1c(C(=O)NCC2(N3CCOCC3)CCCC2)cnn1-c1nccc(-c2cccs2)n1	x	x	x	x	1%[9.04 µM]	-18%
Cc1ccc(C(=O)N2CCC(C(=O)NCc3ccco3)CC2)cc1	-9	6%	1%	5%	-13%	-15%
O=S(=O)(NCc1ccc(F)cc1)c1ccc(-n2cnnn2)cc1	-1	-1%	-1%	-6%	u	u
c1ccc(CSc2nc3ncccc3[nH]2)cc1	x	x	x	x	-8%	u
C=C(c1ccc(O)cc1)c1ccc(O)cc1	-59*	u	-9%	-30%	-6%	u
COc1ccc(S(=O)(=O)N2CCCC(N(C)CCc3ccccc3)C2)cc1OC (stereo not drawn)	9	-2%	10%	-7%	u	u
Cc1sc(NC(=O)C2=COCCO2)c(C(N)=O)c1C	-18	-3%	-2%	-3%	7%	-12%
O=C(Nc1c(C(=O)c2ccccc2)oc2ccccc12)c1cc(-c2ccccc2O)n[nH]1	-11	18µM*	2%	u	21µM*	18µM*
COCCn1c(C)cc(C2=NNC(=Nc3ccc(OC)cc3)SC2)c1C	40	10%	u	u	23µM*	12µM*
Cc1cccc(Cl)c1NC(=S)N1CCN(c2ccc([N+](=O)[O-])cn2)CC1	-18	-1%	-5%	-1%	u	26µM*
O=C(O)CSc1cc(NS(=O)(=O)c2ccc(Br)cc2)c2ccccc2c1O	-51*	16µM*	u	21µM*	2.9µM*	5.2µM*
CCN(CC)S(=O)(=O)c1cccc(NC(=O)CCSc2ccc(Cl)cc2)c1	2	-25%	-15%	-26%	16µM*	21µM*
COc1ccc(S(=O)(=O)NCCc2ccc(F)cc2)cc1	-6	1%	-1%	0%	-10%	-11%
O=C1c2cccc3cccc(c23)C(=O)N1CCN1CCN(CC(O)COc2ccc3ccccc3c2)CC1 (stereo not drawn)	-2	u	2%	u	18µM*	10µM*
CNCCCCOc1ccccc1-c1ccccc1	u	u	-1%	-19%	26µM*	u
CCc1ccc(-n2c(SCc3c(C)noc3C)nnc2-c2ccncc2)cc1	-4	-5%	2%	-2%	21µM*	u
O=C1COc2ccc(C(=O)COC(=O)Cc3ccc(F)cc3)cc2N1	-15	2%	-3%	-2%	-1%	u
COc1cccc2c1Oc1ncccc1N(C(=O)CCC(=O)NCCC(C)C)C2	x	x	x	x	-26%	-19%
Clc1ccc(CON/C=N/c2ncnc3sccc23)cc1	-15	-15%	-4%	-21%	12µM*	12µM*
CCn1cc(/C=C(\NC(=O)c2cc(OC)c(OC)c(OC)c2)C(=O)NCCCn2ccnc2)c2ccccc21	x	x	x	x	-27%	u
O=C(NNc1ccnc2cc(Cl)ccc12)C1CCCCC1	-9	u	-2%	3.7µM*	0.92µM*	0.65µM*
CCN(CC(=O)Nc1ccccc1C(F)(F)F)C(=O)c1ccccc1OCc1ccc(F)cc1	-18	-1%	-12%	0%	16µM*	21µM*
Cc1csc(Nc2nc(N)c(C(=O)Nc3cc(Cl)ccc3F)o2)n1	3	u	4%	u	u	u
COc1cc(C(=O)NC(=S)NC(C)C)cc(OC)c1OC	0	0%	-1%	3%	-26%	u
SMILES	IL1B secr inh	HT1080 IDH1KD tx	uPA surface inh	HT1080NT lethal	TDP1 cell CPT	DT40 TDP1 no CPT
Cc1noc(C)c1COc1ccccc1C(=O)Nc1ccc(C(N)=O)cc1	-4	-1%	-12%	0%	24%	3%
COc1ccc(/C=C/C(=O)Nc2c(C(=O)O)[nH]c3ccccc23)cc1OC	34	-3%	1%	-1%	21µM*	u
O=C1NC(=S)S/C1=C\c1cc(Cl)ccc1Cl	-16	-22%	-6%	u	21µM*	u
CCn1nnc2cc(C(=O)Nc3cc(Cl)ccc3C)ccc21	-19	10%	-13%	6%	-13%	u
COc1ccc(S(=O)(=O)NCc2cccnc2)cc1OC	43	10%	3%	2%	12%	-2%
CCCOP(=O)(c1ccc(N(C)C)cc1)C(O)c1ccc(Cl)cc1 (stereo not drawn)	-14	-7%	-4%	-12%	4%	-20%
Cc1ccc(/C=C2\SC(=S)N(CCCC(=O)Nc3cccc(C(=O)O)c3)C2=O)cc1	11	2%	-4%	1%	1%	9%
Clc1cccc(-c2nc(NCc3cccnc3)c3ccccc3n2)c1	-58*	u	x	u	-5%	-23%
O=C1C2=C(c3ccccc31)[N+](=O)[C@@H]1CCCC[C@@H]1N2[O-]	20	-26%	2%	6%	u	u
CC1CC(C)CN(S(=O)(=O)c2ccc(C(=O)N(c3ccccn3)C3CCCCC3)cc2)C1 (stereo not drawn)	-14	-3%	6%	6%	u	16µM*
CC(=O)NC(C)(c1ccccc1)c1nc(-c2cccc(C#N)c2)cs1 (stereo not drawn)	-18	7%	x	1%	u	u
CCc1ccc2nc(SCC(=O)Nc3nnc(C)s3)c(C)cc2c1	-6	-3%	1%	-4%	9.2µM*	u
COc1ccc(C(=O)O/N=C2\C(=O)N(C)c3ccccc32)cc1	2	7%	10%	0%	7.3µM*	5.8µM*
CCOc1cc(NC(=O)C2CC2)c(OCC)cc1NC(=O)c1ccccn1	-12	10%	3%	13%	18µM*	18µM*
O=C(Nc1ccc(N2CCN(C(=O)c3ccco3)CC2)c(Cl)c1)c1cccs1	-63*	-28%	-13%	u	21µM*	21µM*
CC1CN(c2ccc([N+](=O)[O-])nc2)CC(C)O1 (stereo not drawn)	-25	2%	3%	16%	9%	9%
COc1ccc(Cc2c(C3CCCCC3)nc3ccc(Br)cn23)c(C)c1	33	-22%	x	-17%	16µM*	23µM*
Cc1ccc(C(=O)c2oc3ccccc3c2NC(=O)c2cc(-c3cc(C)ccc3O)n[nH]2)cc1	58	9%	10%	29%	16µM*	13µM*
Cc1cc(C(=O)NN)c(C)o1	0	4%	-15%	-22%	1%	11%
